Bioassay records (PubChem)
The list is not random: actives were taken first. Their share in the collection is about 4%.
Cl transport mod = KCC2 (human) Cl- transport modulation | Q9H2X9 | KCC2 cells, thallium flux FluoZin-2 fluorescence | B-score of Tl+ flux slope (higher = more flux/activation; lower = inhibition) at 10 µM | 190,000 compounds, 2.2% hits;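 active means thallium flux slope and its plate-corrected score both differing from the plate sample mean at a set confidence after two filtering rounds, in either direction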;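 further: slope of fluorescence scaled to starting intensity during 10 to 20 s after thallium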
ROMK mod = modulators of human ROMK potassium channel. P48048. Tet-inducible ROMK, thallium flux fluorescence; actives lie on both sides. B-score at 10 µM. 130,000 compounds, 2% hits. AID 1918;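 active means signal ratio slope over the read window, or its plate-corrected B-score, at least 3 SD from the plate mean, either direction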;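 further: B-score of the F/F0 ratio slope over 7 to 12 s after thallium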
Target sequence (P48048 whole entry, looked up): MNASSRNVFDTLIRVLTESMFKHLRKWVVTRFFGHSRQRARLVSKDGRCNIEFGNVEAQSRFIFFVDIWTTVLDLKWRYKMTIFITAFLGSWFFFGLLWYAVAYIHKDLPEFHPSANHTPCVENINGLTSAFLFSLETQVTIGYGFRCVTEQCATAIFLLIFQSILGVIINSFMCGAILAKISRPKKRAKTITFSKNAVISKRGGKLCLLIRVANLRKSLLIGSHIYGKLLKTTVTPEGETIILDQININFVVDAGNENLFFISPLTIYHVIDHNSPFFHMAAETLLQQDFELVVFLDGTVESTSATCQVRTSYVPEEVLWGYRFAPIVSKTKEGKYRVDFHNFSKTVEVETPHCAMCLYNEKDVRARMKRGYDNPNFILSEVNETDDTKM
Measles CPE = protection of cells from measles virus. Measles virus-infected cells, CPE protection, absorbance. protection (pct of control), % at 4 µM. 140,000 compounds, 1.5% hits. AID 841; in the data active means protection mostly above about 24%, no sharp cut-off; inactive means mostly below about 26%
Arbovirus anti = blocks arbovirus infection; arbovirus infection cell-based antiviral screen; inhibition, % at 10 µM; 200,000 compounds, 0.37% hits; in the data active means inhibition above about 30%
HSV replic up = HSV replication enhancement. HSV replication augmentation in cells, fold increase. maximum fold increase. 220,000 compounds, 0.005% hits. AID 1956; in the data active means maximum fold increase above about 1.5; inconclusive means no clear call, values can overlap the other calls; tested in PC3 cells
KCC2 sec1 = KCC2 (human) modulation, secondary assay; HEK293-KCC2, thallium flux, FluoZin2 fluorescence; stronger effect = higher value; AID 1713; normalised thallium flux (F/F0 slope) at 10 µM; shares compounds with Cl transport mod; 3,700 compounds, 15% hits;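 active means thallium flux slope above the same plate's solvent-only control mean plus 3 SD; inconclusive means the two replicate wells disagree; inactive means no significant difference from solvent-only control wells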
KCC2 bumet counter = thallium flux despite bumetanide block in KCC2 cells, secondary assay 3. shares compounds with Cl transport mod. HEK293-KCC2 + bumetanide/ouabain, thallium flux FluoZin2; stronger effect = higher value. normalized thallium flux at 10 µM. 3,700 compounds, 49% hits. AID 1714;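 active means thallium entry rate above the same plate's blocked-transporter control wells by more than 3 SD; inconclusive means the two repeat wells disagree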;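 further: raw slope of fluorescence over initial fluorescence between 10 and 20 s after thallium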
KCC2 secondary2 = confirmation of human KCC2 transport modulators; normalized thallium flux at 10 µM; AID 1715; shares compounds with Cl transport mod; 3,700 compounds, 23% hits; HEK293-KCC2, thallium flux FluoZin2 fluorescence; actives lie on both sides; F/F0 rise rate, 10–20 s post-thallium;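 active means thallium flux slope more than 3 SD above or below the plate's solvent-only control mean, mostly below; inconclusive means the two repeat wells disagreed; inactive means no significant shift from solvent-only controls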;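 further: raw slope with 0.1% DMSO as baseline and bumetanide as block control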
HEK293 Tl flux = parental HEK flux effect, counter-screen; shares compounds with Cl transport mod; HEK293 parental cells, thallium flux FluoZin2, ouabain; baseline-ratio fluorescence slope, 10–20 s after thallium; thallium flux rate (normalised fluorescence) at 10 µM; 3,700 compounds, 46% hits; AID 1716;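 active means thallium flux rate significantly above the same plate's solvent-only control wells, beyond their mean plus 3 SD; inconclusive means the two replicate wells gave conflicting results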
KCC2 ouabain = modulates human KCC2 on retest with ouabain. 3,700 compounds, 48% hits. HEK293-KCC2, thallium flux FluoZin2 fluorescence; bidirectional: low = inhibitor, high = activator. raw Tl+ flux slope (below DMSO = inhibition, above = activation) at 10 µM. shares compounds with Cl transport mod;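 active means thallium flux slope beyond 3 SD from same-plate DMSO control mean in most replicates, usually higher, sometimes lower; inconclusive means repeat tests gave conflicting results; inactive means no significant difference from controls in most replicates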;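 further: slope of initial-normalized fluorescence between seconds 10 and 20 after thallium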
HEK counter2 = parental HEK flux effect, counter-screen 2; shares compounds with Cl transport mod; HEK293 parental, thallium flux FluoZin-2 fluorescence slope; thallium flux slope at 10 µM; 3,700 compounds, 33% hits; AID 1718;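 active means thallium flux slope above the same plate's solvent-control mean plus 3 SD in both duplicate wells; inconclusive means duplicate wells that disagreed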;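 further: run without ouabain in cells lacking the KCC2 cotransporter; slope of fluorescence scaled to its starting value between 10 and 20 s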
The depositor's hits bear a star; i = inactive; ? = inconclusive; · = no result given.

SMILES	Cl transport mod	ROMK mod	Measles CPE	Arbovirus anti	HSV replic up	KCC2 sec1	KCC2 bumet counter	KCC2 secondary2	HEK293 Tl flux	KCC2 ouabain	HEK counter2
CCOC(=O)Cc1cc(=O)n2[nH]c(-c3ccccc3)c(-c3ccccc3)c2n1	6*	0.65	·	6	i	0.0056	0.018*	0.031	0.014*	?	0.014*
Cc1cc(C)cc(OCC(=O)NNC(=O)c2cc3ccccc3o2)c1	31*	1.1	4	3	i	0.019*	0.1*	0.033	0.034*	0.059*	0.015*
Cc1ccc(CN(c2ccc(C(=O)Nc3ccc4c(c3)OCO4)cc2)S(C)(=O)=O)cc1	4.7*	-0.31	10	-9	i	0.0076	?	0.028	0.008	0.019	0.012
CNC(=O)CSc1nc(N)c2c3c(sc2n1)CCC3	-5.8*	·	6	-9	i	0.011	0.0065	0.034	0.0077	0.022	0.01
CC(C)(C)n1[nH]c2c3c(ccc2c1=O)C(=O)c1ccccc1C3=O	·	0.16	13	-37	i	0.0056	0.0053	0.029	0.0082	0.019	0.012
CCOc1ccc(NC2c3ccccc3C(=O)N2Cc2ccc3c(c2)OCO3)cc1 (stereo unspecified)	·	·	5	-8	i	·	·	·	·	·	·
Cc1cccc(-c2nc(=S)c3c(n2Cc2ccco2)CCCC3)c1	21*	0.01	31	9	i	0.0064	0.021*	0.032	0.018*	0.032*	0.015*
Fc1ccccc1COc1ccc(Br)cc1CNCc1ccncc1	-3.3*	-2.2	4	-18	i	?	0.0057	0.034	0.0068	0.014*	0.01
S=C1NC2(CCCCCC2)N=C1c1ccccc1	4.6*	-0.15	·	2	i	0.01	0.016*	0.038	?	?	0.013
COc1ccccc1-n1cc(C(=O)N2CCCC(CO)(Cc3ccccc3C)C2)cn1 (stereo unspecified)	·	·	·	18	i	·	·	·	·	·	·
COc1ccc2nc(N=Nc3c(O)ccc4ccccc34)sc2c1	14*	0.87	5	-33	i	0.013*	0.05*	0.036	0.025*	0.034*	0.016*
CCCCNC(=S)N/N=C/c1ccc(C)s1	4*	-0.94	23	2	·	?	0.027*	0.031	0.012*	0.021*	0.014*
CCOC(=O)c1cnc(-n2nc(C)cc2C)nc1NNc1ncc(-c2ccccc2)cn1	8.5*	·	·	·	i	0.0067	0.024*	0.032	0.017*	0.027*	0.021*
O=C(NNC(=S)NC(=O)c1sc2ccccc2c1Cl)c1ccc(Cl)cc1	25*	2.1	5	-11	i	0.017*	0.053*	?	0.037*	0.052*	0.013*
CCCN1C(=O)/C(=C/c2ccc(C)o2)NC1=S	83*	0.1	·	0	i	0.022*	0.12*	?	0.05*	0.085*	0.018*
O=C(O)CCc1ccc(-c2ccc(F)cc2)n1CCC(=O)O	3.2*	1.1	4	1	i	0.01	?	0.034	0.008	0.023	0.011
CC1(C)CC(=O)C2=C(C1)c1c(ccc3ccccc13)NC2c1cc([N+](=O)[O-])cc([N+](=O)[O-])c1O (stereo unspecified)	-4.5*	0.11	·	11	i	0.0053	0.005	0.027*	?	0.016*	0.01
O=C(/C(=C\c1ccccc1)c1nc2ccccc2[nH]1)c1ccc(Cl)cc1	1.2	·	3	-36	i	·	·	·	·	·	·
CN(C)C(CNc1ncnc2sc3c(c12)CCCC3)c1ccco1 (stereo unspecified)	-1.4	0.22	·	-5	i	·	·	·	·	·	·
CC(C)(C)c1ccc(CN2N=C(/C=C/c3ccccc3)CCC2=O)cc1	1.7	·	·	-12	i	·	·	·	·	·	·
CCCCNC(=S)N/N=C/c1ccccc1F	7.2*	0.72	13	1	i	0.011	0.038*	0.033	0.019*	?	0.012*
S=c1nc(-c2ccccc2)oc2c1CCCC2	5.3*	·	4	10	·	0.0084	0.045*	0.032	0.012*	?	0.013*
NS(=O)(=O)c1ccc(NC(=S)NCc2ccco2)cc1	0.16	0.41	·	-3	i	·	·	·	·	·	·
O=C1OCCC1Sc1nnnn1-c1ccc(Cl)cc1 (stereo unspecified)	0.092	-0.027	·	1	i	·	·	·	·	·	·
CCn1c(SCC(=O)Nc2nc(-c3ccc(C)cc3)cs2)nnc1-c1ccccc1	-0.55	-0.27	29	8	i	·	·	·	·	·	·
SMILES	Cl transport mod	ROMK mod	Measles CPE	Arbovirus anti	HSV replic up	KCC2 sec1	KCC2 bumet counter	KCC2 secondary2	HEK293 Tl flux	KCC2 ouabain	HEK counter2
Cc1cccc(NC(=S)NNC(=O)c2csc(C)c2)c1	4.5*	0.46	11	5	i	?	0.019*	0.035	0.017*	?	0.019*
COc1ccc(/C(O)=C/c2nc3ccc(C(=O)NCCc4cccc(C)c4)cc3[nH]c2=O)cc1OC	-0.07	·	14	-24	i	·	·	·	·	·	·
CCN(CC)S(=O)(=O)c1ccc(OC)c(NC(=S)Nc2cccc(C)c2)c1	-0.4	-0.82	4	-2	i	·	·	·	·	·	·
CSc1cccc(NC(=O)c2ccco2)c1	-0.0083	·	6	1	i	·	·	·	·	·	·
COc1ccc(C(=O)NNC(=O)C(=O)Nc2ccc(C)c(Cl)c2)cc1	47*	0.1	·	5	i	0.01*	0.067*	0.054*	0.057*	0.06*	0.051*
Cc1n[nH]c(C)c1S(=O)(=O)N(CC(=O)Nc1ccc2c(c1)OCCO2)c1ccc(C(C)C)cc1	-5.1*	·	16	14	i	?	?	0.032	0.0066	0.016*	0.01
Cc1nn(-c2ccccc2)c(C)c1/C=C/C(=O)OCC(=O)N(C)C1CCS(=O)(=O)C1 (stereo unspecified)	-0.47	-0.19	·	8	i	·	·	·	·	·	·
Cc1cc(C)nc(NS(=O)(=O)c2ccc(N/C=C\C(=O)c3ccc(Cl)cc3)cc2)n1	·	·	4	7	i	·	·	·	·	·	·
CC(=O)c1cccc(NC(=S)NC(=O)c2ccc(C)cc2)c1	7.2*	-0.3	·	-20	i	0.0059	0.013*	0.029	0.011*	?	0.012*
COCCN(CCOC)C(=O)COC(=O)c1ccc(Cl)c(S(=O)(=O)N(C)c2ccccc2)c1	-0.26	0.22	·	-3	i	·	·	·	·	·	·
CCOc1ccc(Nc2nnc(Cc3ccc(OC)cc3)c(=O)[nH]2)cc1	0.17	-0.25	·	0	i	·	·	·	·	·	·
CCOc1ccc(CCNC(=O)c2cc3sccc3n2C)cc1OCC	3.9*	0.41	13	5	·	0.0074	0.0041	?	?	0.017	0.0094
